SMILES strings stand for the structures. A number with no mark means an inactive call.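 Rule for the calls: active = RAM network inhibition above 8.4% in each of two replicates, 3 SD over the compound average; inconclusive = above 8.4% inhibition in only one replicate; inactive = 8.4% inhibition or less in each replicate.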

The experiment can be described thus: RAM signaling pathway blockade in yeast – S. cerevisiae, Pdr1DBD-CYC8 efflux-inhibited sensitized strain, primary screen (AID 1298).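 Note: 0% = DMSO untreated cells without growth and 100% = 10 µM 1-NA-PP1 full growth; higher means more yeast growth rescued from 5-FOA killing.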 The settings on record: S. cerevisiae cbk1-as DSE1-URA3 strain, 5-FOA growth OD615, 2 d; at 50 µM; active compounds read high.
As for `CCCC(=O)Nc1nc2c(OC)ccc(OC)c2s1`, the RAM network inhibition is 3.64%.

As for `COc1ccc(N(CC(=O)NCc2ccccc2OC)S(=O)(=O)c2c(C)nn(C)c2C)cc1`, the RAM network inhibition is 2.29%.

Regarding `O=C(c1ccc(CS(=O)(=O)c2ccc(Br)cc2)o1)N1CCN(c2ncccn2)CC1`, the RAM network inhibition is 3.64%.

With `COc1ccc(C2C(C(=O)Nc3cc(C)on3)c3ccccc3C(=O)N2C)cc1OC` (stereo not given), the RAM network inhibition is 4.64%.

For the molecule `O=C(O)CC1Sc2ccccc2NC1=O` (stereo not given), the RAM network inhibition is 4.47%.

With `C=CCNc1nc2c(c(=O)[nH]c(=O)n2C)n1Cc1cccc(C)c1`, the RAM network inhibition is 5.89%.

With `CCOC(=O)C1=C(C)S/C(=C\N(C)C)C1=O`, the RAM network inhibition is -2.3%.

Turning to `COc1cccc(NC(=O)CSc2ncnc3c2oc2ccccc23)c1`, the RAM network inhibition is 4.42%.

Turning to `CCCCCCNC(=O)C(C(=O)OCC)C1CCCCC1` (stereo not given), the RAM network inhibition is 3.88%.

As to `COc1ccc(-c2cc3ccccc3n2CC(O)CN2CCN(CCO)CC2)cc1` (stereo not given), the RAM network inhibition is 4.23%.

As for `CC(=O)c1c(Nc2ccc3c(c2)OCCO3)oc(C)cc1=O`, the RAM network inhibition is -2.1%.

As to `COc1ccc(-c2noc(CN3CCN(c4ccccc4)CC3)n2)cc1`, the RAM network inhibition is 5.43%.

On to `O=C1CSC(=S)N1Cc1cccnc1`, for which the RAM network inhibition is -0.15%.

As to `COc1ccc(NC(=O)C2CCCN2S(=O)(=O)c2ccc(F)cc2)cc1` (stereo not given), the RAM network inhibition is -1.32%.

Turning to `CCCCCCn1c(CN2CCN(CCO)CC2)nc2c1c(=O)n(C)c(=O)n2C`, the RAM network inhibition was 2.43%.

With `Cc1nn(-c2ccccc2)c2sc(C(=O)n3cccn3)cc12`, the RAM network inhibition was 8.3%.

With `Cc1cc(NC(=O)CSc2ccc3nnc(-c4ccccn4)n3n2)no1`, the RAM network inhibition is 1.71%.

On to `COc1cccc(C2CC(c3ccc(Cl)cc3)n3nc(N)nc3N2)c1` (stereo not given), for which the RAM network inhibition was 7.39%.

As to `CC(=O)c1c(C)oc(C)c1CSCc1ccc(C(=O)O)o1`, the RAM network inhibition is 3.55%.

Regarding `CC(=O)Nc1ccc(S(=O)(=O)c2ccc(N)cc2)cc1N`, the RAM network inhibition is 3.91%.

Take `COC(=O)C1C2C=CC3(CN(C(C)C)C(=O)C13)O2` (stereo not given): the RAM network inhibition is 1.89%.

In the case of `CC(c1ccc(Br)cc1)N1CC23C=CC(O2)C(C(=O)O)C3C1=O` (stereo not given), the RAM network inhibition was -1.25%.

In the case of `CC(C)C(NS(=O)(=O)c1ccc2c3c(cccc13)C(=O)N2)C(=O)O` (stereo not given), the RAM network inhibition is 3.8%.

`CC1=C(C(=O)OCc2ccc3c(c2)OCO3)C(c2ccc(Cl)cc2)NC(=O)N1` (stereo not given): the RAM network inhibition is 4.12%.

On to `CCOc1ccc2[nH]c(C)c(CN3CCOCC3)c(=O)c2c1`, for which the RAM network inhibition was 2.56%.

As to `CC(NC(=O)CSc1ncnc2nc[nH]c12)c1ccccc1` (stereo not given), the RAM network inhibition is 0.48%.

In the case of `CCOc1ccc(N=Cc2c(O)cc(C)oc2=O)cc1`, the RAM network inhibition was 1.99%.

As for `O=C(OCN1C(=O)c2ccccc2C1=O)c1ccco1`, the RAM network inhibition is 3.35%.

Turning to `O=C(Nc1cccnc1)c1cc(-c2ccc(Br)cc2)on1`, the RAM network inhibition is 6.96%.

In the case of `CN1CCN(c2ccccc2NC(=O)C(Cc2ccccc2)n2cccc2)CC1` (stereo not given), the RAM network inhibition is 4.23%.

For `COc1ccc(NC(=O)C2CCN(S(=O)(=O)c3cccc4cccnc34)CC2)cc1OC`, the RAM network inhibition was 1.04%.

As to `CCn1cc(C(=O)NCCCN2CCC(C)CC2)c2cc(OC)c(OC)cc2c1=O`, the RAM network inhibition was 1.99%.

On to `COc1ccccc1NC(=O)C1C2C=CC3(CN(Cc4cccnc4)C(=O)C13)O2` (stereo not given), for which the RAM network inhibition was -0.51%.

As for `O=C(N1CCOCC1)N1CCN(c2ccccc2F)CC1`, the RAM network inhibition is 4.21%.

Take `CCCc1cc(=O)oc2cc3occ(C)c3cc12`: the RAM network inhibition is 4.79%.

Turning to `COc1ccccc1N1CCN(c2cc(=O)n(-c3ccc(Cl)cc3)c(=O)[nH]2)CC1`, the RAM network inhibition was 7.55%.

For the molecule `COc1ccc(OC)c(S(=O)(=O)NCc2cn3c(C)csc3n2)c1`, the RAM network inhibition is 5.95%.

As for `CCOc1ccc(OCC)c(S(=O)(=O)NCc2ccc3c(c2)OCO3)c1`, the RAM network inhibition was 5.31%.

`COc1cccc(C2NC(CCSC)(C(=O)O)C3C(=O)N(C(C)C)C(=O)C23)c1O` (stereo not given): the RAM network inhibition was -1.51%.

In the case of `Cn1c(NC(=O)c2cc(Cl)ccc2Cl)cc(=O)n(C)c1=O`, the RAM network inhibition is 1.45%.

Values taken from PubChem BioAssay.
